Molecules are shown by their SMILES. The source made the active and inactive calls.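 How the source made its calls, unless noted: active means inhibition of the reporter signal at or above 50%; inactive means inhibition below 50%.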

Assay [1] is described as follows: inhibitors of TNFa-induced NFkB p65 translocation, primary screen, imaging, HUVEC, MLSMR starter and 10KST1 sets (AID 438;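 active means inhibition above 20% together with a positive visual image hit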;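 further: compound added about 3h40 before a 20 min TNFalpha stimulation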;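 on inhibition: signal is the nuclear over cytoplasmic p65 intensity ratio per well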). The settings on record: HUVEC TNFa-induced p65 nuclear translocation; cell count: measured here: nuclei count (cytotoxicity indicator), at 2.08 µM; inhibition: at 2 µM, stronger effect = higher value, 0% TNFa-plus-vehicle, 100% no-TNFa wells.
The nature of assay [2]: reduction of polyQ htt aggregates in cells – imaging, exon1htt(103Q)mCFP cells, high-content imaging, primary screen (AID 483;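 active means visual image review flags a hit and inhibition of aggregation exceeds 20%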;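 further: compound exposure lasted 3 days before fixation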;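 on nuclei count: percent of the per-plate median nuclei count of sample wells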). As to conditions: exon1htt(103Q)mCFP cell line, aggregate imaging, at 2 µM; inhibition of aggregation: stronger effect = higher value; nuclei count: measured here: cell count, toxicity.
The nature of assay [3]: endothelial E-selectin expression blockers – imaging, HUVEC, immunofluorescence, MLSMR starter and 10KST1 sets, primary screen (AID 487;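 active means visually confirmed hit in the image check and inhibition above 20%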;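 on inhibition: signal is fraction of cell area covered by stained E-selectin grains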;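 on nuclei count: 100% = median nuclei count of all wells on the same plate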). As to conditions: HUVEC TNFalpha-induced E-selectin immunofluorescence imaging, at 2 µM; inhibition: stronger effect = higher value; nuclei count: measured here: cell number, toxicity.
Assay [4] has as its target Voltage-gated potassium channel subunit beta-2 (Rattus norvegicus) (UniProt P62483). As to the kind of experiment: inhibitors of rat Kvbeta2 reductase activity – biochemical, NADPH fluorescence, primary screen (AID 622;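 active means fluorescence slope higher than the sample average by over 3 SD, cut at about -0.22 in these data, passing the limit was not always enough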;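 further: slope of raw intensity against log time taken from 70 to 1610 s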). As to conditions: recombinant KvBeta, 4-cyanobenzaldehyde reduction, at 10 µM, stronger effect = higher value.
Assay [5] has the same target. Nature of the assay: enhancers of rat Kvbeta2 NADPH turnover – biochemical, NADPH fluorescence, primary screen (AID 623;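 active means NADPH fluorescence slope more negative than the mean of all samples by about 3 SD, 99.7% confidence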;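 further: fluorescence intensity change per second fitted from 20 to 320 s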). As to conditions: Recombinant KvBeta, NADPH fluorescence decrease slope, 10 min; at 10 µM; stronger effect = lower value.
Assay [6] deals with Alpha-2C adrenergic receptor (Homo sapiens) (UniProt P18825). As to the kind of experiment: compounds altering alpha2C-coupled GIRK flux – cell-based, HEK293 alpha2C/GIRK1/2, thallium flux, primary screen (AID 624;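 active means fluorescence slope after compound addition differing from the mean of all screened samples at 99.7% confidence, in either direction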;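 further: slope of fluorescence ratio to pre-addition baseline per second over 15 to 24 s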). As to conditions: thallium flux BTC fluorescence, at 10 µM, actives lie on both sides.
Chain of Alpha-2C adrenergic receptor (Homo sapiens) (P18825 whole entry, looked up): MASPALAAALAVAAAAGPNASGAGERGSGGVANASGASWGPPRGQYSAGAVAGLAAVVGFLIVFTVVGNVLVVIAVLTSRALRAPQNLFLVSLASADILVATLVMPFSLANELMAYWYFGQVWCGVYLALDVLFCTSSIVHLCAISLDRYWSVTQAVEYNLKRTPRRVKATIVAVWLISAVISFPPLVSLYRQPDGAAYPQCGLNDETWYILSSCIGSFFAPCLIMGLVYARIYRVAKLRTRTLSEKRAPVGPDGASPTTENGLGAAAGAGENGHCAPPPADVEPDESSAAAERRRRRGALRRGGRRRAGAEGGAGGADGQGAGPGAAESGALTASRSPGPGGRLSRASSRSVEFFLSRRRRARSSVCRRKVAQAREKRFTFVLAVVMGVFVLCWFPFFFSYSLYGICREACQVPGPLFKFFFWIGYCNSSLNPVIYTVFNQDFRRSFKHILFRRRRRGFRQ
Assay [7] in a line: blockers of RIG-like receptor reporter activation – cell-based, Sendai virus stimulus, luciferase, 10K MLSCN set, TLR/RLR signaling modifier project, primary screen (AID 602276;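 active means inhibition at or above 50% at 10 µM; inactive means inhibition below 50%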;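 further: firefly luciferase from ISG56 promoter only with Renilla not read in this screen; 0% = Sendai virus plus DMSO and 100% = medium plus DMSO without virus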). As to conditions: HEK293 RL24 IRF3 luciferase reporter, at 10 µM, stronger effect = higher value. On the technique in general: In a reporter assay the amount or activity of a reporter protein is the signal.
Assay [8] is described as follows: TLR3 IRF3 reporter activation blockers – cell-based, poly I:C stimulus, luciferase, 10K MLSCN set, primary screen (AID 602277). As to conditions: HEK293-TLR3 RL24 IRF3 luciferase reporter, at 10 µM, stronger effect = higher value.

Chain of Voltage-gated potassium channel subunit beta-2 (Rattus norvegicus) (P62483 whole entry, looked up): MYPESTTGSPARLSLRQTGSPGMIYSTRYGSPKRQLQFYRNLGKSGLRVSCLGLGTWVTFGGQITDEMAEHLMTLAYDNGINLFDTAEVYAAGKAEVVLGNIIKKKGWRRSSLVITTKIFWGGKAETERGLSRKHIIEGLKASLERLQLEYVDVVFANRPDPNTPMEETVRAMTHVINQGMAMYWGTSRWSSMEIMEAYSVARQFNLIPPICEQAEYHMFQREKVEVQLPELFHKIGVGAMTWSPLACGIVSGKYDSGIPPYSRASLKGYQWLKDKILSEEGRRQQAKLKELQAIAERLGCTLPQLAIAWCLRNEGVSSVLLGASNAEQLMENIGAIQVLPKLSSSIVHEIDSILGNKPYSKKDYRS

One may read the inhibition as the relative decrease from the control value, in per cent. For `C=CCn1c(SCc2ccc(C#N)cc2)nnc1-c1cccc(Cl)c1`, the cell count in assay [1] was 397. Moreover, the inhibition is -11.3% (inactive) in assay [1], -62.4% (inactive) in assay [3], 11.7% (inactive) in assay [7] and 35.5% (inactive) in assay [8]. The inhibition of aggregation in assay [2] was 10.7% (inactive). Also, the nuclei count in assay [2] turned out to be 95.4%; in assay [3], 187%. In addition, the fluorescence slope in assay [4] was -0.421 (inactive). In assay [5], the NADPH fluorescence slope was -4.1e-05 (inactive). In assay [6], the slope is 0.00297 (inactive).

`CN(CC(=O)Nc1nccs1)S(=O)(=O)c1ccc(F)cc1`: the cell count in assay [1] came to 352. Besides, the inhibition was -6.5% (inactive) in assay [1], -35.4% (inactive) in assay [3], -24.4% (inactive) in assay [7] and 1.06% (inactive) in assay [8]. For the same compound, the inhibition of aggregation in assay [2] was -4.8% (inactive). For the same compound, the nuclei count in assay [2] stood at 110%; in assay [3], 101%. Besides, the fluorescence slope in assay [4] was -0.465 (inactive). In addition, the NADPH fluorescence slope in assay [5] is -9.5e-06 (inactive). Also, in assay [6], the slope was 0.00636 (inactive).

Take `COc1cccc(Nc2cc(C)nc3ccccc23)c1`: the cell count in assay [1] worked out at 259. Also, the inhibition was 2.1% (inactive) in assay [1], -1% (inactive) in assay [3], -11.6% (inactive) in assay [7] and 99.5% (active) in assay [8]. In assay [2], the inhibition of aggregation was 11.8% (inactive). Besides, the nuclei count in assay [2] was 78.5%; in assay [3], 105%. For the same compound, the fluorescence slope in assay [4] is -0.412 (inactive). Further, in assay [5], the NADPH fluorescence slope was -6.3e-06 (inactive). Besides, the slope in assay [6] is 0.00478 (inactive).

In the case of `Cc1ccc(-c2noc(CCC(=O)NC3CCCc4ccccc43)n2)cc1` (centres undefined), the cell count in assay [1] came to 377. Moreover, the inhibition in assay [1] was -2% (inactive); in assay [3], -27.6% (inactive); in assay [7], 19.1% (inactive); in assay [8] it was 18.8% (inactive). Further, in assay [2], the inhibition of aggregation was 5.2% (inactive). In addition, the nuclei count in assay [2] amounted to 108%; in assay [3], 85.8%. Moreover, the fluorescence slope in assay [4] was -0.411 (inactive). In assay [5], the NADPH fluorescence slope is -3.2e-05 (inactive). For the same compound, the slope in assay [6] is 0.00255 (inactive).

Regarding `COc1ccc(OC)c(C(=O)CSc2nnc(-c3ccc(OC)c(OC)c3)o2)c1`, in assay [1], the cell count was 399. Besides, the inhibition was 1% (inactive) in assay [1], -114% (inactive) in assay [3], 12% (inactive) in assay [7] and 21.8% (inactive) in assay [8]. Also, in assay [2], the inhibition of aggregation is 44.4% (active). Besides, the nuclei count in assay [2] was 15.1%; in assay [3], 181%. For the same compound, in assay [4], the fluorescence slope was -0.458 (inactive). Besides, the NADPH fluorescence slope in assay [5] is 3.9e-05 (inactive). The slope in assay [6] was 0.00796 (inactive).

Consider `CCOc1ccccc1-n1c(SCC(=O)NC(C)CC)nnc1-c1ccoc1C` (centres undefined), for which the cell count in assay [1] was determined as 608. Besides, the inhibition in assay [1] is -2.4% (inactive); in assay [3], -47.9% (inactive); in assay [7], 18.6% (inactive); in assay [8], 17.4% (inactive). In assay [2], the inhibition of aggregation was -1.9% (inactive). The nuclei count in assay [2] turned out to be 105%; in assay [3] it was 121%. In addition, in assay [4], the fluorescence slope was -0.439 (inactive). Besides, the NADPH fluorescence slope in assay [5] is -3.6e-05 (inactive). Also, the slope in assay [6] was 0.00423 (inactive).

As for `C=CCOc1ccc(/C=N/n2cncn2)cc1OC`, the cell count in assay [1] came out at 517. Besides, the inhibition in assay [1] is -8.8% (inactive); in assay [3] it was -39.8% (inactive); in assay [7], -10.2% (inactive); in assay [8], 5.53% (inactive). Also, the inhibition of aggregation in assay [2] is 23.9% (inactive). Moreover, the results for the nuclei count in assay [2] and in assay [3] were 76.3% and 81.6%, respectively. Moreover, in assay [4], the fluorescence slope is -0.58 (inactive). In addition, the NADPH fluorescence slope in assay [5] was 2.1e-05 (inactive). Also, in assay [6], the slope is 0.00496 (inactive).

`CCOc1ccccc1C(=O)Nc1cc(=O)n(C)c(=O)n1C`: the cell count in assay [1] worked out at 651. Moreover, the inhibition in assay [1] was -0.8% (inactive); in assay [3], 31% (inactive); in assay [7], 14.8% (inactive); in assay [8], 39.7% (inactive). Besides, in assay [2], the inhibition of aggregation is 6.8% (inactive). Further, the nuclei count in assay [2] came out at 95.8%; in assay [3] it was 98.4%. Further, the fluorescence slope in assay [4] is -0.416 (inactive). In addition, the NADPH fluorescence slope in assay [5] is -4.9e-05 (inactive). Besides, in assay [6], the slope was 0.00585 (inactive).

For `C=CCc1ccccc1OCCCCN1CCCC1`, in assay [1], the cell count was determined as 750. Further, the inhibition in assay [1] was -8% (inactive); in assay [3], -10.4% (inactive); in assay [7], -11.7% (inactive); in assay [8], 19.4% (inactive). The inhibition of aggregation in assay [2] was 9.9% (inactive). Further, the results for the nuclei count in assay [2] and in assay [3] were 87.9% and 114%, respectively. In assay [4], the fluorescence slope is -0.497 (inactive). The NADPH fluorescence slope in assay [5] is -3.1e-05 (inactive). Moreover, the slope in assay [6] is 0.00605 (inactive).

`CCC(Oc1ccccc1)C(=O)Nc1ccccc1OC` (centres undefined): the cell count in assay [1] was 352. Further, the inhibition in assay [1] is 9.2% (inactive); in assay [3], -33.3% (inactive); in assay [7] it was 0.598% (inactive); in assay [8], 19.3% (inactive). Also, the inhibition of aggregation in assay [2] is -9.3% (inactive). The nuclei count in assay [2] was 106%; in assay [3] it was 109%. The fluorescence slope in assay [4] was -0.487 (inactive). For the same compound, the NADPH fluorescence slope in assay [5] was -1.9e-05 (inactive). In addition, the slope in assay [6] is 0.00497 (inactive).

With `CC(NC(=O)Nc1ccccc1)C(c1cccs1)N1CCOCC1` (centres undefined), the cell count in assay [1] turned out to be 606. In addition, the inhibition in assay [1] was -0.5% (inactive); in assay [3] it was -2.9% (inactive); in assay [7], 1.55% (inactive); in assay [8], 31% (inactive). Also, in assay [2], the inhibition of aggregation is -6.2% (inactive). The figures for the nuclei count in assay [2] and in assay [3] were 97.6% and 111%, respectively. In addition, the fluorescence slope in assay [4] is -0.6 (inactive). Moreover, the NADPH fluorescence slope in assay [5] is -9.3e-06 (inactive). Further, the slope in assay [6] was 0.00654 (inactive).

As to `O=C(NC1CCCCC1)C(c1ccccc1)N(Cc1ccco1)C(=O)Cn1cnc2ccccc21` (centres undefined), the cell count in assay [1] turned out to be 375. The inhibition in assay [1] was -1.6% (inactive); in assay [3], -70.5% (inactive); in assay [7], 9.18% (inactive); in assay [8] it was 20.8% (inactive). Further, the inhibition of aggregation in assay [2] was -19.6% (inactive). The nuclei count in assay [2] came out at 114%; in assay [3] it was 108%. Besides, the fluorescence slope in assay [4] was -0.586 (inactive). The NADPH fluorescence slope in assay [5] is -3.7e-05 (inactive). The slope in assay [6] is 0.00243 (inactive).

As to `O=C(NCc1ccco1)c1cccn2c(=O)c3sccc3nc12`, the cell count in assay [1] was 452. Moreover, the inhibition in assay [1] was -1.9% (inactive); in assay [3], 19.6% (inactive); in assay [7], -2.36% (inactive); in assay [8] it was -2.82% (inactive). Besides, in assay [2], the inhibition of aggregation is -0.8% (inactive). Besides, the nuclei count in assay [2] stood at 96%; in assay [3], 101%. In addition, the fluorescence slope in assay [4] was -0.112 (inactive). In assay [5], the NADPH fluorescence slope was -7.3e-06 (inactive). Besides, in assay [6], the slope is 0.00303 (inactive).

Turning to `CCC1(C(=O)OC)NC(c2cccc(F)c2)C2C(=O)N(C)C(=O)C21` (centres undefined), in assay [1], the cell count is 715. Also, the inhibition in assay [1] was -1.8% (inactive); in assay [3] it was -167% (inactive); in assay [7], 14.4% (inactive); in assay [8], 30.6% (inactive). In assay [2], the inhibition of aggregation is 11.4% (inactive). For the same compound, the nuclei count in assay [2] came out at 101%; in assay [3], 112%. The fluorescence slope in assay [4] is -0.272 (inactive). In addition, the NADPH fluorescence slope in assay [5] is -5.7e-05 (inactive). Besides, in assay [6], the slope is 0.00554 (inactive).

(Values after PubChem BioAssay.)
